23 compounds from PubChem BioAssay AID1362 (SRMLSC, 2008) can be followed below.

Hit rate of the full screen: of about 190,000 compounds, about 4,000 (2.1%) were called active. No stated cut-off is given here; in the data, active means inhibition above about 58%; inactive means the rest, inconclusive results apart; tested in S. cerevisiae. The sample as a whole holds a higher share of actives than the screen did.

This experiment can be described thus: growth inhibition of WT strain, primary screen, mitochondrial fusion inhibitor project, WT and mutant strains, chemical genetic (AID 1362). The note with it: mitochondrial fusion phenotypic screen, at 10 µM.
The mark [1] stands for this setting: WT strain, growth inhibition, stronger effect = higher value.

Usually inhibition stands for the relative decrease from the control value, in per cent. Take `CC(C)NC(=S)N1CCN(S(C)(=O)=O)CC1`: the inhibition reads like this: under setting [1], -2.96% (inactive); (mutant strain inhibition) 11.2%.

In the case of `CC1CC(C)(C)NC(=S)N1CCC(=O)N1CCN(Cc2ccccc2)CC1` (stereo unspecified), the inhibition was -6.52% (inactive) under setting [1] and -4.03% (mutant strain inhibition).

Turning to `CC1CCN(C(=O)c2ccc(CSc3ccc(Cl)cc3)cc2)CC1`, the inhibition was 75.2% (active) under setting [1] and 26.4% (mutant strain inhibition).

For the compound `Cc1cc2c(cc1C)[n+](C)cn2CC(O)COCC1CC=CCC1` (stereo unspecified), the inhibition was 0.89% (inactive) under setting [1] and -7.37% (mutant strain inhibition).

`C=CCc1cccc2cc(C(=O)NC3CCCC3)c(=O)oc12`: the inhibition reads like this: under setting [1], 3.26% (inactive); (mutant strain inhibition) 9.03%.

For `Cc1ccc(NC(=S)NC2CCCC2)cc1`, the inhibition runs as follows: under setting [1], 1.79% (inactive); (mutant strain inhibition) -5.24%.

With `COc1ccc(C)cc1NC(=O)c1ccc(-c2ccc(C(C)=O)cc2)o1`, the inhibition is, setting by setting: under setting [1], 15.7% (inactive); (mutant strain inhibition) 5.74%.

With `CS(=O)(=O)N(CC(=O)N/N=C/c1ccccn1)c1ccc(Oc2ccccc2)cc1`, the inhibition was 13% (inactive) under setting [1] and 10.6% (mutant strain inhibition).

Take `O=C1OC(OC(=O)c2ccccc2Br)C(N2CCOCC2)=C1Cl` (stereo unspecified): the inhibition was -3.78% (inactive) under setting [1] and 5.3% (mutant strain inhibition).

`COc1cccc(C(=O)Oc2cc(C)[nH]c(=O)c2[N+](=O)[O-])c1`: the inhibition by setting is: under setting [1], 15.8% (inactive); (mutant strain inhibition) -9.84%.

As for `Cc1ccc(NC2=C(Cl)C(=O)OC2OC(=O)c2ccccc2C)cc1` (stereo unspecified), the inhibition is 72.2% (active) under setting [1] and 69% (mutant strain inhibition).

As to `CC(=O)Oc1ccccc1C1=NN(C(C)=O)C(c2ccccc2)C1` (stereo unspecified), the inhibition under setting [1] is -8.11% (inactive) and the inhibition (mutant strain inhibition) was 7.28%.

With `CC(C)(C)c1ccc(Oc2ccc(N)cc2)cc1`, the inhibition by setting is: under setting [1], 54.8% (inactive); (mutant strain inhibition) 38%.

`CC(O)CNCCOc1cccc(Oc2ccccc2)c1` (stereo unspecified): the inhibition was -0.49% (inactive) under setting [1] and 17.6% (mutant strain inhibition).

In the case of `COc1cccc(/C=N/NC(=O)c2cccc([N+](=O)[O-])c2)c1OS(=O)(=O)c1ccc(C)cc1`, the inhibition is -5.41% (inactive) under setting [1] and -3.16% (mutant strain inhibition).

Take `O=c1c2ccccc2nc2n1C1(CCCCC1)Cc1ccccc1-2`: the inhibition by setting is: under setting [1], 61.2% (active); (mutant strain inhibition) 9.31%.

Turning to `COCC(C)NC(=O)CSc1nc2nn(-c3ccccc3)c(=O)c-2c2n1CCCCC2` (stereo unspecified), the inhibition is 0.91% (inactive) under setting [1] and -15.1% (mutant strain inhibition).

With `COC(=O)CSc1nccc(-c2cccs2)n1`, the inhibition under setting [1] was -15.2% (inactive) and the inhibition (mutant strain inhibition) was 12.6%.

With `Nc1cc(C(F)(F)F)ccc1N1CCOCC1`, the inhibition runs as follows: under setting [1], -6.55% (inactive); (mutant strain inhibition) -2.84%.

In the case of `CCNC(=S)N(CCc1c(C)[nH]c2ccc(C)cc12)Cc1ccco1`, the inhibition reads like this: under setting [1], 22.5% (inactive); (mutant strain inhibition) -3.3%.

Consider `Cc1cccc(NC(=S)NCc2ccc3[nH]c4c(c3c2)CCCC4)c1`, for which the inhibition by setting is: under setting [1], 75.3% (active); (mutant strain inhibition) 51.7%.

Turning to `Cc1nn(-c2ccccc2)c(Cl)c1/C=C/C(=O)c1ccc(O)cc1`, the inhibition was -8.06% (inactive) under setting [1] and 3.09% (mutant strain inhibition).

As for `CSc1cccc(NC(=S)N(Cc2ccccc2)Cc2ccccn2)c1`, the inhibition reads like this: under setting [1], 65.9% (active); (mutant strain inhibition) 28.6%.
